# Laboratory results reported in the supplement of paper PMC7156485.
# Values joined by “and” are separate entries in the source; they are usually repeats but may differ in a detail not shown here. Equal entries are not always repeated. ± gives the standard deviation of the averaged measurements.
# Columns and labels:
# Conditions in all cases: concentration: 10 µM; 24 h
# [1] = test system: HCC1569; test: cell number relative to DMSO (% of DMSO); higher = more cells (less growth inhibition / toxicity)
# Summary of the method: (§1)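 Cells were seeded at 800 per well in 384-well plates with RPMI containing 10% FBS; both HCC1569 and TDF lines were used. Compounds were added at 10 µM for 24 h at 37 °C, in triplicate, before fixation in 3.7% formaldehyde and staining with a rabbit anti-H1.0 antibody, an AlexaFluor 647 secondary and DAPI. H1.0 nuclear intensity or cell number is reported as percent of the plate control using the median of replicates, and HCC1569 values were smoothed for positional effects.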
# [2] = test system: TDF; test: as above
# Summary of the method: as §1
# [3] = test system: TDF; test: H1.0 immunofluorescence intensity relative to DMSO (% of DMSO); higher = stronger H1.0 induction, active = 120 or more
# Summary of the method: as §1
# [4] = test system: HCC1569; test: H1.0 immunofluorescence intensity relative to DMSO (% of DMSO); higher = stronger H1.0 induction, active = 140 or more
# Summary of the method: as §1
# 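Wherever H1.0 immunofluorescence intensity relative to DMSO is given: TDF is a line of transformed human dermal fibroblasts of mesenchymal origin.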
# 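Wherever cell number relative to DMSO is given: TDF denotes transformed human dermal fibroblasts of mesenchymal origin.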
SMILES,cell number [1],cell number [2],H1.0 immunofluorescence intensity [3],H1.0 immunofluorescence intensity [4]
Br.CCCN(CCC)C1CCc2cccc(O)c2C1 (stereo not drawn) [R-(+)-8-Hydroxy-DPAT hydrobromide],99.2,90.1,105 (inactive),96.5 (inactive)
"COc1ccc2c(c1OC)C(=O)OC2C1c2cc3c(cc2CCN1C)OCO3 (single isomer, unassigned; (+)) [(+)-Hydrastine]",98.7,104,96.4 (inactive),89.2 (inactive)
CCCCCC=CC=CC(CCCCCCCC(=O)O)OO (stereo not drawn),101,94,100 (inactive),94.9 (inactive)
"CCCCCC=CCC=CCC=CCCCCCCC(=O)NCCO [Anandamide (20:3,n-6)]",101,97.4,102 (inactive),103 (inactive)
Clc1ccc(C2CC3CCC2N3)cn1 (racemic),102,96.3,90.6 (inactive),81.4 (inactive)
"C[N+]1(C)CCc2cc3c(cc2C1C1OC(=O)c2c1ccc1c2OCO1)OCO3.[Br-] (single isomer, unassigned; (-)) [(-)-Bicuculline methbromide, 1(S), 9(R)]",101,104,94.2 (inactive),96.4 (inactive)
O=P1(NCCCl)OCCCN1CCCl (stereo not drawn) [Ifosfamide],103,105,97.2 (inactive),112 (inactive)
CCn1cnc2c(Nc3cccc(Cl)c3)nc(NC3CCCCC3N)nc21 (stereo not drawn),54,13.5,141 (active),134 (inactive)
Cc1ncc(CNC(=O)N(CCCl)N=O)c(N)n1.Cl [Nimustine hydrochloride],97.8,64.7,104 (inactive),94.4 (inactive)
COc1cc(C2c3cc4c(cc3C(O)C3COC(=O)C23)OCO4)cc(OC)c1OC (stereo not drawn) [Picropodophyllin],58.3,10.9,165 (active),128 (inactive)
CCCN(CCC)C1CCc2cccc(O)c2C1 (racemic),101,88.4,98 (inactive),86.9 (inactive)
CC12CCC(O)CC1CCC1C2CCC2(C)C(C3=CC(=O)OC3)C(O)CC12O (stereo not drawn) [Gitoxigenin],104,73.1,103 (inactive),81.4 (inactive)
Nc1ccc(CCN2CCN(c3cccc(C(F)(F)F)c3)CC2)cc1,95.1,98.9,99.4 (inactive),107 (inactive)
NC(=S)NN=Cc1coc2ccccc2c1=O.[Cl][Cu][Cl],96.2,86,105 (inactive),100 (inactive)
C#CCNC(C)Cc1ccccc1.Cl (stereo not drawn) [R-(-)-Desmethyldeprenyl hydrochloride],102,103,97.2 (inactive),90.7 (inactive)
CC1CCC2C(C)C(=O)OC3OC4(C)CCC1C32OO4 (stereo not drawn) [Artemesinin],102 ± 2.5,97.4 ± 2.2,95.9 (inactive),116 (inactive)
c1ccc2c3c([nH]c2c1)CNCC3 [Noreleagnine],103,108,92.6 (inactive),88.4 (inactive)
CC(C)=CCCC1(C)C=Cc2c(O)c3c(c(CC=C(C)C)c2O1)OC12C(=CC4CC1C(C)(C)OC2(CC=C(C)C(=O)O)C4=O)C3=O (stereo not drawn) [Gambogic acid],14.1,10.6,148 (active),58.8 (inactive)
CNCCc1c[nH]c2ccc(O)cc12.O=C(O)C(=O)O [N-omega-Methyl-5-hydroxytryptamine oxalate salt],101,103,91 (inactive),96.1 (inactive)
CC(C)CC1C(=O)N2CCCC2C2(O)OC(NC(=O)C3C=C4c5cccc6[nH]c(Br)c(c56)CC4N(C)C3)(C(C)C)C(=O)N12.CS(=O)(=O)O (stereo not drawn) [Bromocriptine mesylate],99.5 ± 2.3,102.8 ± 0.3,94.1 (inactive),102 (inactive)
O=C1NC(=O)c2c1c1c3ccccc3n3c1c1c2c2ccccc2n1C1CCC3O1,77.9 and 77.4,74.9 and 76.9,105 (inactive) and 100 (inactive),126 (inactive) and 107 (inactive)
CN1CC(C(=O)NC2(C)OC3(O)C4CCCN4C(=O)C(Cc4ccccc4)N3C2=O)CC2c3cccc4[nH]cc(c34)CC21.CS(=O)(=O)O (stereo not drawn) [Dihydroergotamine methanesulfonate],102,108,90.1 (inactive),95.5 (inactive)
"CCC(C)CC(C)N (stereo not drawn) [1,3-dimethylpentylamine]",103,106,99 (inactive),96.9 (inactive)
Br.CC(Cc1ccc(O)cc1)NCC(O)c1cc(O)cc(O)c1 (stereo not drawn) [Fenoterol hydrobromide],104,105,88.3 (inactive),112 (inactive)

SMILES,cell number [1],cell number [2],H1.0 immunofluorescence intensity [3],H1.0 immunofluorescence intensity [4]
C=C(C)C1Cc2c(ccc3c2OC2COc4cc(OC)c(OC)cc4C2C3=O)O1 (stereo not drawn) [Rotenone],59.7 ± 1.6,16.2 ± 0.54,147 (active),178 (active)
CC(NC(C)(C)C)C(=O)c1cccc(Cl)c1.Cl (stereo not drawn) [Bupropion hydrochloride],106,109,102 (inactive),99.7 (inactive)
CN1C2CC(OC(=O)C(CO)c3ccccc3)CC1C1OC12 (stereo not drawn) [Scopolamine],102,105,94.4 (inactive),96.7 (inactive)
"CN(C(=O)Cc1ccc(Cl)c(Cl)c1)C(CN1CCCC1)c1cccc(OCC(=O)O)c1.Cl (stereo not drawn) [ICI 204,448 hydrochloride]",104,104,89.4 (inactive),92.8 (inactive)
Cc1cccc(C)c1NC1=NCCCS1 [Xylazine],106,106,95.4 (inactive),106 (inactive)
Cc1nc(-c2ccc(-c3ccc(C(=O)N4CCc5cc6c(cc54)C4(CCN(C)CC4)CO6)cc3)c(C)c2)no1.Cl,70.1,94.7,114 (inactive),150 (active)
OC1CN2CCCC(O)C2C1O (stereo not drawn) [Swainsonine],100,98.6,99.5 (inactive),95.8 (inactive)
Cl.O=C(OC1CCN(CCCl)CC1)C(c1ccccc1)c1ccccc1 [4-Diphenylacetoxy-N-(2-chloroethyl)piperidine hydrochloride],98.2,94.9,89.5 (inactive),87.6 (inactive)
"C/C(Nc1ccccc1)=C1\C(=O)NC(Cc2ccccc2)C1=O (stereo not drawn) [(3E)-3-(1-anilinoethylidene)-5-benzyl-2,4-pyrrolidinedione]",60.4,7.27,193 (active),148 (active)
CC=C1CC(C)C(C)(O)C(=O)OCC2=CCN3CCC(OC1=O)C23 (stereo not drawn) [Senecionine],98.6,101,108 (inactive),91.8 (inactive)
CCC(C)C1OC2(C=CC1C)CC1CC(CC=C(C)C(OC3CC(OC)C(OC4CC(OC)C(O)C(C)O4)C(C)O3)C(C)C=CC=C3COC4C(O)C(C)=CC(C(=O)O1)C34O)O2 (stereo not drawn) [Abamectin],101,94.4,101 (inactive),103 (inactive)
COc1cc2c(c(OC)c1OC)-c1ccc(OC)c(=O)cc1C(NC(C)=O)CC2 (stereo not drawn) [Colchicine],57.57 ± 0.52,9.12 ± 1.6,168 (active),132 (inactive)
Cl.O=c1[nH]oc2c1CCNC2 [THIP hydrochloride],100,112,94 (inactive),86.1 (inactive)
CN1CC(C(=O)NC2(C)OC3(O)C4CCCN4C(=O)C(Cc4ccccc4)N3C2=O)CC2c3cccc4[nH]cc(c34)CC21.CS(=O)(=O)O (stereo not drawn) [Dihydroergotamine mesylate],98.8,102,92.6 (inactive),105 (inactive)
C=CCc1cc(OC)c2c(c1)OCO2 [Myristicin],104,103,104 (inactive),81.5 (inactive)
"CC1OCC(C[N+](C)(C)C)O1.[I-] (single isomer, unassigned; (+)) [(+)-cis-Dioxolane iodide]",102,103,96 (inactive),99.6 (inactive)
"COc1ccc2c3c1OC1C(=O)CCC4(O)C(C2)N(CC2CC2)CCC314.Cl (single isomer, unassigned; (-)) [(-)-3-Methoxynaltrexone hydrochloride]",104,109,88.4 (inactive),86.7 (inactive)
CC1OC(OC2CC(O)C3(CO)C4C(O)CC5(C)C(C6=CC(=O)OC6)CCC5(O)C4CCC3(O)C2)C(O)C(O)C1O (stereo not drawn) [Ouabain],46.2,36.4,125 (active),126 (inactive)
Cl.OC1CCCCC1N1CCC(c2ccccc2)CC1 (stereo not drawn) [Vesamicol hydrochloride],99,104,94.2 (inactive),106 (inactive)
CC(C)(C)NCC(O)c1ccccc1Cl.Cl (stereo not drawn) [Tulobuterol hydrochloride],101,110,89.1 (inactive),96.4 (inactive)
COc1ccc(C(=O)OC2CCC3(C)C4CCC5C6(O)CC(O)C7(O)C(CN8CC(C)CCC8C7(C)O)C6(O)CC53OC24O)cc1OC (stereo not drawn) [Veratridine],107,97.2,96.7 (inactive),81.9 (inactive)
C=C(C)C1CNC(C(=O)O)C1CC(=O)O (stereo not drawn) [Kainic acid],103 ± 3.2,108 ± 3,92.5 (inactive),88.9 (inactive)
CC(=O)OCC1=CC2C3C(C)(C)C3(OC(=O)Cc3ccccc3)CC(C)C2(O)C2C=C(C)C(=O)C2(O)C1 (stereo not drawn) [12-Deoxyphorbol 13-phenylacetate 20-acetate],90.8,74,105 (inactive),137 (inactive)
